Compounds without any hit were thinned out: in the full panel of roughly 83,000, 20% have a hit.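 A percent growth of 40 corresponds to 60% growth inhibition; 0 means no net growth; -100 means all cells died. Active threshold: below 10.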 Values without a mark were called inactive. Calls of active or inactive are those of the source.

Among the test systems are HCT-15 colon; HT29 colon; SNB-75 CNS; SNB-19 CNS; U251 CNS; PC-3 prostate; SK-MEL-5 melanoma; UACC-62 melanoma; LOX IMVI melanoma; SK-MEL-28 melanoma; SK-MEL-2 melanoma; EKVX NSCLC; SN12C renal; UO-31 renal; TK-10 renal; ACHN renal; A498 renal; CCRF-CEM leukemia; MOLT-4 leukemia; CAKI-1 renal.
Common to all, as to test: NCI-60 one-dose screen, 48 h (100 = growth as untreated, 0 = no growth, -100 = all killed)
Common to all, as to conditions: 10 µM

For the compound `O=c1oc2ccccc2cc1-c1csc(N=Nc2c(O)[nH]c3ccc(Br)cc23)n1`, the growth in the assay with HCT-15 colon was 97%; with HT29 colon it was 109%; in the assay with SNB-75 CNS, 96.1%; with SNB-19 CNS it was 29%; in the assay with U251 CNS, 40.4%; with PC-3 prostate, 89.1%. The growth in the assay on SK-MEL-5 melanoma was 98.1%; in the assay on UACC-62 melanoma it was 78.1%; with LOX IMVI melanoma it was 62.8%; in the assay with SK-MEL-28 melanoma, 105%; in the assay on SK-MEL-2 melanoma, 60.3%; with EKVX NSCLC, 73.7%. For the same compound, the growth in the assay with SN12C renal was 85.3%; with UO-31 renal it was 82.7%; in the assay with TK-10 renal it was 86.8%; in the assay with ACHN renal it was 48.8%; with A498 renal, 54.1%; in the assay with CCRF-CEM leukemia it was 99.8%. The growth in the assay on MOLT-4 leukemia is 103%.

Take `O=C(O)CCCCCCCCCCN1C(=O)/C(=C/c2cnc(-c3ccccc3)s2)SC1=S`: the growth was 80.7% in the assay on HCT-15 colon; 126% with HT29 colon; 124% with SNB-75 CNS; 100% with SNB-19 CNS; 59.5% in the assay with U251 CNS; 95% in the assay with PC-3 prostate. In addition, the growth in the assay on SK-MEL-5 melanoma is 93.1%; with UACC-62 melanoma, 76.4%; in the assay on LOX IMVI melanoma, 32.1%; with SK-MEL-28 melanoma it was 97.4%; with SK-MEL-2 melanoma it was 93.2%; in the assay with EKVX NSCLC, 52.8%. The growth was 30.1% in the assay on SN12C renal; 77.5% with UO-31 renal; 150% in the assay with TK-10 renal; 70.3% in the assay on ACHN renal; 61.6% with CAKI-1 renal; 99.8% in the assay with A498 renal. Further, the growth with MOLT-4 leukemia is 39.1%.

Take `O=C(Cn1cc(CSc2nnc3oc4ccccc4n23)nn1)Nc1ccc(Br)cc1`: the growth was 82.5% in the assay with HCT-15 colon; 103% in the assay with HT29 colon; -24.5% (active) in the assay with SNB-75 CNS; 24.7% in the assay with SNB-19 CNS; 54.3% in the assay on U251 CNS; 80% in the assay on PC-3 prostate. The growth with SK-MEL-5 melanoma is 92.4%; in the assay with UACC-62 melanoma, 49.8%; in the assay on LOX IMVI melanoma, 54.9%; with SK-MEL-28 melanoma, 89.7%; with SK-MEL-2 melanoma, 71.5%; in the assay with EKVX NSCLC, 78.5%. The growth in the assay with SN12C renal was 61.5%; in the assay with UO-31 renal it was 74.2%; in the assay on TK-10 renal it was 85.8%; in the assay on ACHN renal, 75.2%; with A498 renal it was 119%; with CCRF-CEM leukemia it was 97.9%.

Regarding `Nc1n[nH]c2cccc(C#Cc3cccc(NC(=O)Nc4cc(C(F)(F)F)cc(C(F)(F)F)c4)c3)c12`, the growth is -81.8% (active) in the assay with HCT-15 colon; -49.7% (active) with HT29 colon; -0.721% (active) in the assay with SNB-75 CNS; -19.7% (active) with SNB-19 CNS; -78.5% (active) in the assay on U251 CNS; -4.77% (active) in the assay with PC-3 prostate. Moreover, the growth is -100% (active) in the assay with SK-MEL-5 melanoma; -90.9% (active) with UACC-62 melanoma; -100% (active) in the assay on LOX IMVI melanoma; -88.5% (active) in the assay with SK-MEL-28 melanoma; -96.8% (active) in the assay on SK-MEL-2 melanoma; -30.3% (active) in the assay on EKVX NSCLC. Further, the growth with SN12C renal is -85.9% (active); in the assay on UO-31 renal, -52.5% (active); in the assay with TK-10 renal it was -3.32% (active); with ACHN renal, -25.4% (active); in the assay on A498 renal, -17.4% (active); with CCRF-CEM leukemia, -1.88% (active). Also, in the assay on MOLT-4 leukemia, the growth is -1.46% (active).

Turning to `O=C(CS(=O)(=O)c1oc(-c2ccc(Cl)cc2)nc1S(=O)(=O)c1ccc(Cl)cc1)N1CCOCC1`, the growth in the assay with HCT-15 colon is -53.6% (active); with HT29 colon it was -48.9% (active); in the assay with SNB-75 CNS it was 54.7%; in the assay on SNB-19 CNS it was 86.2%; in the assay with U251 CNS it was 35.9%; with PC-3 prostate, 63.3%. Further, the growth is 77.6% in the assay with SK-MEL-5 melanoma; 56.7% in the assay on UACC-62 melanoma; -90.8% (active) with LOX IMVI melanoma; 35% in the assay on SK-MEL-28 melanoma; 83.9% in the assay with SK-MEL-2 melanoma; 83.5% with EKVX NSCLC. The growth with SN12C renal is 55.3%; with UO-31 renal, -19.9% (active); in the assay with TK-10 renal, 16.5%; in the assay on ACHN renal it was -98.2% (active); with A498 renal, 134%; in the assay with CCRF-CEM leukemia, -34.6% (active).

For the compound `O=C(NC(=S)N1CCN(c2ncnc3c2cnn3-c2ccccc2)CC1)c1ccc(Cl)cc1`, the growth was 52.3% in the assay with HCT-15 colon; 79.1% in the assay with HT29 colon; 2.35% (active) with SNB-75 CNS; 28.2% in the assay on SNB-19 CNS; 38.3% in the assay with U251 CNS; 47.3% in the assay on PC-3 prostate. In addition, the growth in the assay on SK-MEL-5 melanoma was 76.3%; in the assay on UACC-62 melanoma it was 68.9%; in the assay on LOX IMVI melanoma it was 14.3%; in the assay with SK-MEL-28 melanoma it was 82.5%; in the assay on SK-MEL-2 melanoma, 88.8%; in the assay on EKVX NSCLC, 62.7%. Further, the growth was 28.3% in the assay with SN12C renal; 40% in the assay on UO-31 renal; 109% with TK-10 renal; 24.5% with ACHN renal; 27.7% in the assay on CAKI-1 renal; 68.4% in the assay on A498 renal. The growth in the assay on MOLT-4 leukemia is 81.6%.

As to `Cc1cc(C)cc(Oc2cccc(-c3c(C)nnn3C3CCN(CCN(C)C)CC3)n2)c1`, the growth is 7.96% (active) with HCT-15 colon; 11% in the assay on HT29 colon; 16.7% in the assay on SNB-75 CNS; 47.7% with SNB-19 CNS; 36.5% in the assay with U251 CNS; 37.7% with PC-3 prostate. The growth was -53.4% (active) in the assay with SK-MEL-5 melanoma; 18.2% in the assay on UACC-62 melanoma; 2.35% (active) in the assay on LOX IMVI melanoma; 19% in the assay on SK-MEL-28 melanoma; 38.7% with SK-MEL-2 melanoma; 39.7% with EKVX NSCLC. Moreover, the growth is 41.4% with SN12C renal; 15.8% in the assay on UO-31 renal; 21.1% in the assay with TK-10 renal; 26.2% in the assay on ACHN renal; 56.4% in the assay on A498 renal; 16.7% in the assay on CCRF-CEM leukemia. Further, the growth in the assay with MOLT-4 leukemia was 30.8%.

Turning to `CN1C(=O)N(C)C2SC(N/N=C/c3ccccc3F)=NC21` (stereo not given), the growth was 28.2% in the assay on HCT-15 colon; 28.2% in the assay on HT29 colon; 91.1% with SNB-75 CNS; 63.4% with SNB-19 CNS; 51.2% in the assay on U251 CNS; 81.5% in the assay on PC-3 prostate. The growth with SK-MEL-5 melanoma is 57.9%; with UACC-62 melanoma it was 26.8%; with LOX IMVI melanoma, 50.2%; in the assay on SK-MEL-28 melanoma it was 69.2%; with SK-MEL-2 melanoma, 56.4%; in the assay with EKVX NSCLC, 86.4%. For the same compound, the growth is 71.3% in the assay on SN12C renal; 60.6% with UO-31 renal; 83.6% with TK-10 renal; 85.5% in the assay with ACHN renal; 82.4% with A498 renal; 67.3% with CCRF-CEM leukemia. Moreover, in the assay with MOLT-4 leukemia, the growth is 44.5%.

Source of the values: PubChem BioAssay (NCI).
